PubChem BioAssay AID1159580 (chemical genetic matrix, 2015)
The campaign covered roughly 5,500 compounds. About 2,000 (36%) were called active. Another 18% or so got no clear call; they are omitted. Cut-off read from the data, not from the text of the source: active = normalized growth mostly below about 0.91 (no sharp cut-off); inconclusive = no clear call, values can overlap the other calls; inactive = mostly above about 0.92. The list shows a part of the results.

Assay: chemical genetic growth profiling, strain panel (AID 1159580);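 note: tested at 20 µM; growth read once vehicle control cultures reached saturation at 30 °C; 1 = growth at the plate median or of vehicle wells; lower values mean less growth of the strain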
Conditions: S. cerevisiae deletion strains, growth OD
[1] = locus YJR075W, strain HOC1, stronger effect = lower value
[2] = locus YMR263W, strain SAP30, stronger effect = lower value
[3] = locus YNL153C, strain GIM3, stronger effect = lower value

Measured: normalized growth

C=C(C)C1(O)OC(=O)C=C1OC (stereo unspecified)
inactive: locus YBR021W, strain FUR4, stronger effect = lower value 0.995 | locus YBR229C, strain ROT2, stronger effect = lower value 0.944 | locus YCL029C, strain bik1, stronger effect = lower value 0.977 | locus YDL035C, strain GPR1, stronger effect = lower value 0.987 | locus YDL074C, strain BRE1, stronger effect = lower value 1.01 | locus YDL101C, strain DUN1, stronger effect = lower value 0.994 | locus YDL185W, strain tfp1, stronger effect = lower value 0.968 | locus YDL192W, strain arf1, stronger effect = lower value 0.984 | locus YDR101C, strain arx1, stronger effect = lower value 1 | locus YDR150W, strain NUM1, stronger effect = lower value 0.986 | locus YDR162C, strain NBP2, stronger effect = lower value 0.961 | locus YDR318W, strain mcm21, stronger effect = lower value 0.981 | locus YDR388W, stronger effect = lower value 0.997 | locus YDR502C, strain sam2, stronger effect = lower value 0.996 | locus YEL061C, strain CIN8, stronger effect = lower value 0.989 | locus YER110C, stronger effect = lower value 0.991 | locus YER155C, strain BEM2, stronger effect = lower value 0.996 | locus YER167W, strain BCK2, stronger effect = lower value 0.978 | locus YGL078C, strain dbp3, stronger effect = lower value 0.991 | locus YGL086W, strain mad1, stronger effect = lower value 1.03 | locus YGL248W, strain PDE1, stronger effect = lower value 0.978 | locus YGR078C, strain PAC10, stronger effect = lower value 1.03 | locus YGR135W, strain pre9, stronger effect = lower value 0.983 | locus YGR252W, strain gcn5, stronger effect = lower value 0.98 | locus YHR030C, strain SLT2, stronger effect = lower value 0.981 | locus YHR079C, strain IRE1 (second series), stronger effect = lower value 0.986 | locus YHR094C, strain hxt1, stronger effect = lower value 0.983 | locus YHR129C, strain ARP1, stronger effect = lower value 0.985 | locus YHR200W, strain rpn10, stronger effect = lower value 0.994 | locus YIL066C, strain RNR3, stronger effect = lower value 0.965 | locus YIL073C, strain SPO22, stronger effect = lower value 0.978 | locus YIL125W, strain kgd1, stronger effect = lower value 0.98 | locus YIR030C, strain dcg1, stronger effect = lower value 0.986 | locus YJL095W, strain BCK1, stronger effect = lower value 1.06 | locus YJL134W, strain LCB3, stronger effect = lower value 0.981 | locus YJL168C, strain set2, stronger effect = lower value 0.992 | locus YJL187C, strain SWE1 (second series), stronger effect = lower value 1 | locus YJR043C, strain POL32, stronger effect = lower value 0.948 | [1] 1.03 | locus YKL009W, strain mrt4, stronger effect = lower value 1.01 | locus YKL068W, stronger effect = lower value 0.965 | locus YKL085W, strain MDH1 (second series), stronger effect = lower value 0.962 | locus YKL085W, strain MDH1, stronger effect = lower value 0.962 | locus YKL190W, strain CNB1, stronger effect = lower value 1 | locus YKR001C, strain vps1, stronger effect = lower value 0.995 | locus YLR039C, strain RIC1, stronger effect = lower value 0.963 | locus YLR058C, strain SHM2, stronger effect = lower value 0.97 | locus YLR102C, strain apc9, stronger effect = lower value 0.99 | locus YLR262C, strain YPT6, stronger effect = lower value 0.918 | locus YLR268W, strain sec22, stronger effect = lower value 1.04 | locus YLR330W, strain CHS5, stronger effect = lower value 0.992 | locus YLR342W, strain FKS1 (second series), stronger effect = lower value 0.985 | locus YLR371W, strain rom2, stronger effect = lower value 0.97 | locus YLR418C, strain cdc73, stronger effect = lower value 0.964 | locus YML016C, strain PPZ1, stronger effect = lower value 0.978 | locus YML032C, strain rad52, stronger effect = lower value 0.975 | locus YML124C, strain tub3, stronger effect = lower value 0.984 | locus YMR078C, strain ctf18, stronger effect = lower value 0.991 | locus YMR223W, strain ubp8, stronger effect = lower value 0.992 | [2] 1.01 | locus YMR307W, strain GAS1, stronger effect = lower value 0.947 | locus YNL067W, strain RPL9B, stronger effect = lower value 1.03 | locus YNL128W, strain TEP1, stronger effect = lower value 0.997 | [3] 1.02 | locus YNL233W, strain BNI4, stronger effect = lower value 1.04 | locus YNL250W, strain rad50, stronger effect = lower value 0.958 | locus YNL271C, strain bni1, stronger effect = lower value 0.989 | locus YNL298W, strain CLA4, stronger effect = lower value 1.02 | locus YNL307C, strain MCK1, stronger effect = lower value 0.999 | locus YNL322C, strain KRE1, stronger effect = lower value 0.98 | locus YNR052C, strain pop2, stronger effect = lower value 1.01 | locus YOL006C, strain TOP1, stronger effect = lower value 1.05 | locus YOL012C, strain htz1 1.2 | locus YOL147C, strain pex11, stronger effect = lower value 0.991 | locus YOR061W, strain CKA2, stronger effect = lower value 0.964 | locus YOR069W, strain VPS5, stronger effect = lower value 0.985 | locus YOR136W, strain idh2, stronger effect = lower value 1 | locus YOR144C, strain elg1, stronger effect = lower value 0.981 | locus YOR184W, strain ser1, stronger effect = lower value 0.973 | locus YOR316C, strain cot1, stronger effect = lower value 0.994 | locus YPR119W, strain clb2, stronger effect = lower value 0.987 | locus YPR141C, strain kar3, stronger effect = lower value 0.977 | locus YPR163C, strain tif3, stronger effect = lower value 0.99 | locus YPR167C, strain met16, stronger effect = lower value 0.992 | strain wtn01, stronger effect = lower value 1.02

O=C1c2ccccc2-c2n[nH]c3cccc1c23
inactive: locus YDR363W, strain ESC2, stronger effect = lower value 0.906 | locus YER002W, strain NOP16, stronger effect = lower value 0.982 | [2] 0.981
active: locus YAL040C, strain CLN3, stronger effect = lower value 0.674 | [1] 0.827 | [3] 0.345 | locus YNL175C, strain NOP13, stronger effect = lower value 0.621 | locus YNL197C, strain WHI3, stronger effect = lower value 0.826 | locus YNL224C, strain SQS1, stronger effect = lower value 0.654 | locus YOR083W, strain WHI5 (second series), stronger effect = lower value 0.504 | locus YPL055C, strain LGE1, stronger effect = lower value 0.727
